The source of these data is PubChem BioAssay (NCI).

Structures are written as SMILES. About 83,000 compounds went through this panel and 20% of them were active in at least one assay; those are over-represented in the sample as a whole.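 Negative percent growth values reflect cell death: -40 means 40% of the cells present at the start died, and -100 means all died.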 Values without a mark were called inactive. Active and inactive are the calls of the source. The calls were made as follows: active = growth percent below 10; inactive = the rest.

Among the test systems are SK-MEL-2 melanoma; EKVX NSCLC; SN12C renal; UO-31 renal; TK-10 renal; ACHN renal; CAKI-1 renal; A498 renal; CCRF-CEM leukemia; MOLT-4 leukemia; SR leukemia; RPMI-8226 leukemia; OVCAR-8 ovarian; OVCAR-5 ovarian; OVCAR-4 ovarian; SK-OV-3 ovarian; IGROV1 ovarian; OVCAR-3 ovarian; HS 578T breast; NCI/ADR-RES ovarian.
What all share (test): NCI-60 one-dose screen, 48 h (100 = growth as untreated, 0 = no growth, -100 = all killed)
Conditions in all cases: 10 µM unless noted

Take `NC(=O)c1cc(Br)ccc1NC(=O)/C=C/c1ccccc1`: the growth is 47.7% in the assay on SK-MEL-2 melanoma; 46.4% with EKVX NSCLC; 48.3% in the assay with SN12C renal; 37.7% in the assay with UO-31 renal; 98.7% in the assay with TK-10 renal; 64.4% with ACHN renal. Also, the growth is 53.2% with CAKI-1 renal; 59.7% with A498 renal; 9.57% (active) in the assay with CCRF-CEM leukemia; 36.8% in the assay on MOLT-4 leukemia; -10.1% (active) in the assay with SR leukemia; 24.4% in the assay on RPMI-8226 leukemia. Moreover, the growth in the assay with OVCAR-8 ovarian is 54.4%; in the assay with OVCAR-5 ovarian, 49.9%; in the assay with OVCAR-4 ovarian it was 35.8%; in the assay on SK-OV-3 ovarian, 31.1%; in the assay on IGROV1 ovarian it was 86.6%; in the assay with OVCAR-3 ovarian it was -12.2% (active). Also, the growth in the assay on HS 578T breast is 16.3%; in the assay with NCI/ADR-RES ovarian it was 11%.

As for `CCCOc1cc2ccccc2cc1C(=O)Nc1nc(NC)c2c(ccc3nccc32)[nH]1`, the growth in the assay with SK-MEL-2 melanoma was -60.8% (active); with EKVX NSCLC it was -78.4% (active); in the assay with SN12C renal, -71.7% (active); in the assay on UO-31 renal, -88.8% (active); in the assay on TK-10 renal, -65.8% (active); with ACHN renal it was -90.7% (active). The growth in the assay on CAKI-1 renal was -63.8% (active); in the assay with A498 renal it was -92% (active); with CCRF-CEM leukemia it was -30.2% (active); in the assay with MOLT-4 leukemia, -56.1% (active); in the assay with SR leukemia it was -49.3% (active); with RPMI-8226 leukemia, -46% (active). In addition, the growth in the assay on OVCAR-8 ovarian was -33.2% (active); in the assay with OVCAR-5 ovarian, -61.4% (active); in the assay with OVCAR-4 ovarian, -58.5% (active); with SK-OV-3 ovarian it was -86.9% (active); with IGROV1 ovarian it was -67.2% (active); in the assay on OVCAR-3 ovarian, -76% (active). Moreover, the growth in the assay on NCI/ADR-RES ovarian is -17% (active).

In the case of `O=C(O)c1ccc(NC(=O)c2ccc(-c3cccc([N+](=O)[O-])c3)o2)cc1`, the growth in the assay on SK-MEL-2 melanoma was 102%; in the assay on EKVX NSCLC it was 93.6%; in the assay on SN12C renal it was 93.2%; with UO-31 renal, 77.8%; in the assay on TK-10 renal, 102%; in the assay on ACHN renal, 104%. Besides, the growth in the assay with CAKI-1 renal is 88%; in the assay with A498 renal, 110%; in the assay with CCRF-CEM leukemia, 106%; in the assay on MOLT-4 leukemia, 109%; in the assay on SR leukemia, 113%; in the assay on RPMI-8226 leukemia, 101%. The growth is 103% in the assay with OVCAR-8 ovarian; 106% with OVCAR-5 ovarian; 93.9% in the assay with OVCAR-4 ovarian; 98.8% in the assay on SK-OV-3 ovarian; 92.2% with IGROV1 ovarian; 102% in the assay with OVCAR-3 ovarian. Moreover, the figures for the growth in the assay with HS 578T breast and with NCI/ADR-RES ovarian were 90.7% and 98.5%, respectively.

`Cc1[nH]c(-c2ccc3cc[nH]c3c2)c2c1C(=O)CCCC2`: the growth in the assay with SK-MEL-2 melanoma is 71%; in the assay on EKVX NSCLC it was 47.8%; in the assay with SN12C renal, 50.8%; with UO-31 renal, 22.2%; in the assay with TK-10 renal it was 32.7%; in the assay on ACHN renal it was 41.2%. The growth is 11.9% in the assay on CAKI-1 renal; 44.4% in the assay on A498 renal; 64.7% in the assay on CCRF-CEM leukemia; 68.6% in the assay with MOLT-4 leukemia; 50.9% in the assay on SR leukemia; 21.9% in the assay on RPMI-8226 leukemia. The growth in the assay with OVCAR-8 ovarian was 46.4%; in the assay with OVCAR-5 ovarian it was 78.2%; in the assay on OVCAR-4 ovarian it was 48.5%; in the assay on SK-OV-3 ovarian, 25.5%; in the assay with IGROV1 ovarian it was 36.9%; with OVCAR-3 ovarian, 51%. The growth was 21.9% in the assay on HS 578T breast and 40.7% with NCI/ADR-RES ovarian.

On to `CCOc1nc(-c2ccccc2)cc2c(O)c(C(=O)N/N=C/c3ccc(O)cc3O)[nH]c(=O)c12`, for which the growth in the assay on SK-MEL-2 melanoma was -8.71% (active); with EKVX NSCLC, 36.2%; in the assay with SN12C renal it was 39.1%; in the assay on UO-31 renal, -13.2% (active); in the assay with TK-10 renal it was 52.1%; in the assay with ACHN renal it was 9.99% (active). The growth in the assay on CAKI-1 renal is 8.55% (active); in the assay on A498 renal, 65.3%; in the assay with CCRF-CEM leukemia it was -33.9% (active); in the assay with MOLT-4 leukemia, 17.3%; with SR leukemia it was 27%; with RPMI-8226 leukemia, 38%. The growth was 14.5% in the assay with OVCAR-8 ovarian; 43.6% in the assay with OVCAR-5 ovarian; 39.3% in the assay with OVCAR-4 ovarian; 41.6% in the assay with SK-OV-3 ovarian; 15.6% in the assay on IGROV1 ovarian; 30.9% with OVCAR-3 ovarian. The growth with HS 578T breast is 82.9%; in the assay with NCI/ADR-RES ovarian, -40.1% (active).

For the molecule `CCCc1cc(=O)n2c(C(=O)Nc3cccc(C(=O)OCC)c3)c(C(=O)Nc3ccc(F)cc3)sc2n1`, the growth in the assay on SK-MEL-2 melanoma is 63.4% [30 µM]; in the assay on EKVX NSCLC, 92.8% [30 µM]; in the assay with SN12C renal, 28.8% [30 µM]; in the assay on UO-31 renal it was 15.7% [30 µM]; with TK-10 renal it was 45% [30 µM]; in the assay with ACHN renal, 38.9% [30 µM]. Also, the growth in the assay with CAKI-1 renal is 17.3% [30 µM]; with A498 renal, 8.74% [30 µM] (active); in the assay on CCRF-CEM leukemia, 40.9% [30 µM]; in the assay with MOLT-4 leukemia, 127% [30 µM]; in the assay with SR leukemia, 82.4% [30 µM]; with RPMI-8226 leukemia it was 57% [30 µM]. Also, the growth was -19.2% [30 µM] (active) in the assay on OVCAR-8 ovarian; 71.2% [30 µM] in the assay on OVCAR-5 ovarian; 9.71% [30 µM] (active) in the assay on OVCAR-4 ovarian; 62.2% [30 µM] in the assay on SK-OV-3 ovarian; 42.2% [30 µM] with IGROV1 ovarian; -4.26% [30 µM] (active) with OVCAR-3 ovarian. Besides, the growth in the assay with NCI/ADR-RES ovarian was 47.3% [30 µM].

In the case of `CCn1c(O)c(/C=N/NC(=O)C(C)c2ccc(CC(C)C)cc2)sc1=S` (stereo not drawn), the growth in the assay with SK-MEL-2 melanoma was 40.3%; with EKVX NSCLC, 41.1%; in the assay with SN12C renal, 38%; in the assay on UO-31 renal, 23.6%; with TK-10 renal, 56.5%; in the assay on ACHN renal, 34.6%. Besides, the growth in the assay on CAKI-1 renal was 35.1%; in the assay with A498 renal it was 17.2%; with CCRF-CEM leukemia it was 12.9%; in the assay on MOLT-4 leukemia it was 18.4%; in the assay on SR leukemia it was 26.3%; in the assay on RPMI-8226 leukemia, 1.77% (active). The growth is 22.6% in the assay on OVCAR-8 ovarian; 52% in the assay with OVCAR-5 ovarian; 56.7% in the assay on OVCAR-4 ovarian; 45.3% with SK-OV-3 ovarian; 24.1% with IGROV1 ovarian; 1.8% (active) in the assay on OVCAR-3 ovarian. Moreover, the values for the growth in the assay with HS 578T breast and in the assay with NCI/ADR-RES ovarian were 17.8% and 5.41% (active), respectively.
